Our source for the inhibition values is PubChem BioAssay AID1850 (Southern Research Specialized Biocontainment Screening …, 2009).

SMILES strings stand for the structures. Hit rate of the full screen: of about 310,000 compounds, about 1,000 (0.32%) were called active. A selection follows. Results with a measured potency or affinity are listed apart. Unmarked numbers belong to inactive results. How the calls were made is not given here.

A short description of this test: PhoP regulon inhibitors, Salmonella typhi PhoP promoter GFP reporter, confirmatory (AID 1850).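 Further: 0% = induced wells with vehicle and 100% = uninduced wells.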 Conditions: fluorescence, 4 h, at 50 µM, stronger effect = higher value.
As for `CCOC(=O)CC(c1ccc(N)cc1)n1c(C)ccc1C` (stereo unspecified), the inhibition is -3.47%.

`COc1ccc(Cc2noc(CN3CCCC(C(=O)c4cccs4)C3)n2)cc1OC` (stereo unspecified): the inhibition is -18.4%.

With `CCn1c(SCC(=O)NC2CCS(=O)(=O)C2)nnc1-c1ccccc1` (stereo unspecified), the inhibition is 3.32%.

As to `Cc1nnc(SCC(=O)NC2CCS(=O)(=O)C2)n1-c1ccccc1` (stereo unspecified), the inhibition is 6.38%.

In the case of `CN(C)c1nc(SCC(=O)Nc2ccccc2)nc(N2CCOCC2)n1`, the inhibition is 3.38%.

For the compound `O=C1CN(Cc2cc(=O)oc3cc4c(cc23)CCC4)CCN1`, the inhibition is -4.78%.

For the compound `CC1(C)C(=O)Nc2ccccc2N1C(=O)COC(=O)/C=C/c1ccc(OC(F)F)cc1`, the inhibition is -3.59%.

With `COc1cccc(C(C(=O)NC2CCCCC2)N(C(=O)Cc2cccs2)c2ccc(-n3cnnn3)c(OC)c2)c1` (stereo unspecified), the inhibition was -9.92%.

With `CC1CC(NC(=O)/C(C#N)=C/c2ccc[nH]2)CC(C)(C)C1` (stereo unspecified), the inhibition was 5.38%.

In the case of `N#C/C(=C\c1ccccc1)C(=O)NC1CC1`, the inhibition was 2.22%.

Regarding `COc1ccc(-n2nc(C(=O)NCC(=O)N3CCN(c4ccccc4)CC3)c3ccccc3c2=O)c(OC)c1`, the inhibition was 3.7%.

`CCCCCNc1nc(NCCCO)c(C#N)c2c1CN(C)CC2`: the inhibition was -3.01%.

As to `CC(C)CCNc1nc(N2CCCC2)c2c(c1C#N)CCN(C)C2`, the inhibition is 19.4%.

Consider `CC1(c2ccc(Cl)cc2Cl)NC(=O)N(CC(=O)Nc2ccc3[nH]c(=O)[nH]c3c2)C1=O` (stereo unspecified), for which the inhibition was -3.74%.

With `COc1ccc(CNC(=O)C2CCCN(S(=O)(=O)N3CCC(C)CC3)C2)c(OC)c1` (stereo unspecified), the inhibition was -14.4%.

On to `CCN(CC)C(=O)c1sc(N2C(=O)Nc3ccccc3N2O)c(C(=O)OC)c1C`, for which the inhibition was -7.07%.

In the case of `Cc1ccc(N2C(=O)CC(Sc3ncccc3C(=O)O)C2=O)cc1` (stereo unspecified), the inhibition was -7.58%.

As for `CCCCOc1ccc(N2C(N)=NC(N)=NC23CCCCC3)cc1`, the inhibition was 4.38%.

As to `NC1=NC2(CCCCC2)N=C(Nc2ccc(F)cc2F)N1`, the inhibition was 19%.

Consider `Cc1ccc(NC2=NC3(CCCC3)N=C(N)N2)c(C)c1`, for which the inhibition is 13.7%.

As to `CCOc1ccc(NC2=NC(C)(C)N=C(N)N2)cc1`, the inhibition was 5.96%.

On to `Cc1nc2ccccc2c(=O)n1/N=C/c1cn[nH]c1-c1ccccc1`, for which the inhibition is -0.17%.

Turning to `Cc1ccc(-c2[nH]ncc2/C=N/n2c(COc3ccccc3)nc3ccccc3c2=O)cc1`, the inhibition is -8.67%.

Turning to `Cc1nc2ccccc2c(=O)n1/N=C/c1ccccc1O`, the inhibition is 1.57%.

On to `Cc1nc2ccccc2c(=O)n1/N=C/c1cc(Br)cc(Br)c1O`, for which the inhibition is 9.81%.

`COc1ccc(NC(=O)C2CCCN2C(=O)NCc2ccccc2)cc1` (stereo unspecified): the inhibition is -5.86%.

Regarding `CSc1cccc(N2CC(C(=O)N(CC(C)C)c3c(N)n(Cc4ccccc4)c(=O)[nH]c3=O)CC2=O)c1` (stereo unspecified), the inhibition was -3.17%.

For `CCOc1ccc(C(=O)Nc2nnc(C(C)C)s2)cc1OCC`, the inhibition was -1.68%.

With `COCCN1CCN(C(=O)C2CCC(=O)N(CCc3ccc(Cl)cc3)C2)CC1` (stereo unspecified), the inhibition is -4.1%.

Consider `O=C(O)c1cccc(Nc2ccnc(Nc3cccc(C(=O)O)c3)n2)c1`, for which the inhibition was 2.42%.

In the case of `COc1ccc(Nc2ccnc(Nc3ccc(OC)cc3)n2)cc1`, the inhibition is -1.84%.

For the compound `c1ccc(Nc2cccc(Nc3ccccc3)n2)cc1`, the inhibition is 6.98%.

Take `Nc1ncnc(Nc2ccc(F)cc2)n1`: the inhibition is -3.3%.

For `Cc1c(C(=O)O)oc2ccc(S(=O)(=O)N3CCCCC3C(=O)O)cc12` (stereo unspecified), the inhibition was -3.93%.

Consider `C/C=C/c1ccc(OCC(O)CN2CCCCC2CC)c(OC)c1` (stereo unspecified), for which the inhibition was 8.19%.

As to `S=C1NC2(CCCCC2)NC12CCCCC2`, the inhibition is -9.21%.

As for `Cc1sc2nc(SCC(N)=O)n(-c3ccccc3)c(=O)c2c1C`, the inhibition is -0.27%.

With `O=C(NNc1nc2ccccc2s1)c1ccc(F)cc1`, the inhibition is -6.05%.

On to `O=C(NNc1nc2cc3c(cc2s1)OCO3)c1cccc(F)c1`, for which the inhibition is -11.1%.

With `CC(C)(C)c1ccc(S(=O)(=O)NNC(=O)C2CCN(Cc3cccc(F)c3)CC2)cc1`, the inhibition was 6.86%.

For the compound `C=CCOC(=O)C1=C(C)NC(SCC(=O)Nc2nccs2)=C(C#N)C1c1ccc(Cl)cc1` (stereo unspecified), the inhibition is 3.36%.

Consider `CN1CCN(C2Cc3ccccc3Sc3ccc(Cl)cc32)CC1` (stereo unspecified), for which the inhibition was -13%.

As to `CC(C)c1ccc2c(c1)C(N1CCNCC1)Cc1ccc(F)cc1S2` (stereo unspecified), the inhibition is 19.3%.

For `c1ccc2c(c1)CC(N1CCCCC1)c1ccccc1S2` (stereo unspecified), the inhibition was 16.3%.

With `CN1CCN(C2Cc3ccccc3Sc3cc(C(F)(F)F)ccc32)CC1` (stereo unspecified), the inhibition is 2.06%.

For the compound `O=C1Cc2ccccc2Sc2ccc(Cl)cc21`, the inhibition was -8.12%.

On to `NC(=O)CCN1CCN(CCOC2Cc3cc(Cl)ccc3Sc3ccccc32)CC1` (stereo unspecified), for which the inhibition is -4.99%.

For the compound `c1ccc2c(c1)CC(N1CCCCC1)c1ccccc1N2` (stereo unspecified), the inhibition is -3.45%.

For `CN1Cc2cccc3c2C(Cc2ccccc2S3)C1` (stereo unspecified), the inhibition was -6.53%.

Consider `Cc1ccccc1NC(=O)c1ccco1`, for which the inhibition was -6.44%.

With `COc1ccc(/C=C2\CCCC3C2=NC(=S)NC3c2ccc(OC)cc2)cc1` (stereo unspecified), the inhibition is -6.47%.

Take `COc1ccccc1-c1nc(-c2ccc(Br)cc2)no1`: the inhibition is 19.9%.

`CC1CCCCN1CCNC(=O)c1ccc2c(c1)N(Cc1cccc(Cl)c1)C(=O)c1ccccc1S2=O` (stereo unspecified): the inhibition is -21.9%.

On to `Cc1ccc(CNC(=O)C2CC(c3ccc(C(F)(F)F)cc3)=NO2)o1` (stereo unspecified), for which the inhibition was -0.47%.

As to `CCCc1cc(C(=O)OC)c(NC(=O)OCC)s1`, the inhibition was 0.48%.

On to `COC(=O)CNC(=O)c1ccc(NS(=O)(=O)c2cc([N+](=O)[O-])ccc2Cl)cc1`, for which the inhibition was -1.71%.

As to `CN(C)C(=O)c1ccc(-n2cnc3ccccc3c2=O)cc1`, the inhibition is 6.15%.

In the case of `Cc1cc(O)c2c(c1)C(=O)c1cc(O)cc(O)c1C2=O`, the inhibition was -20.4%.

With `COc1cc(NC(=O)c2cccs2)c(C(=O)OCC(=O)NC(=O)NCc2ccccc2)cc1OC`, the inhibition is -3.62%.

For the compound `O=C(COC(=O)c1ccc([N+](=O)[O-])s1)Nc1ccccc1`, the inhibition is 4.19%.

With `NS(=O)(=O)c1ccc(NC(=O)COC(=O)c2ccc([N+](=O)[O-])s2)cc1`, the inhibition is 9%.

What is called inhibition is the change of the read-out against control, counted positive when it falls.
